TDP1 cell noCPT – qHTS for Inhibitors of human tyrosyl-DNA phosphodiesterase 1 (TDP1): qHTS in cells in absence of CPT | DT40 Tdp1-/- hTDP1 cells, no CPT, ATP luminescence, 48 h | Potency, µM (series often up to 46.2 µM), usual class: inhibitors | 420,000 compounds, 15% hits | AID 686978, 2013; note: nearly all actives have a fitted effect of over 55% in size
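Seeded 400 DT40-hTDP1 cells/well (vehicle DMSO, no 20 nM CPT); pinned compounds; ≥48 hr at 37 °C; CellTiter-Glo luminescence as viability measure.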
ClpP mod – qHTS Assay for Activators of ClpP. purified B. subtilis ClpP, FRET peptide cleavage, 20 min. ATP-dependent Clp protease proteolytic subunit (Bacillus subtilis (strain 168)), P80244. 340,000 compounds, 1.9% hits. Potency, µM (highest dose often 57.5 µM); active = well fitted falling curve with a large enough effect; inconclusive = small, poorly fitted or top-dose-only effect; inactive = no such curve, though single readings can be large or run the other way; note: the source files actives as falling curves though it sought activators and does not explain the sign; nearly all actives have a fitted effect of over 65% in size
Target sequence (P80244 whole entry, looked up): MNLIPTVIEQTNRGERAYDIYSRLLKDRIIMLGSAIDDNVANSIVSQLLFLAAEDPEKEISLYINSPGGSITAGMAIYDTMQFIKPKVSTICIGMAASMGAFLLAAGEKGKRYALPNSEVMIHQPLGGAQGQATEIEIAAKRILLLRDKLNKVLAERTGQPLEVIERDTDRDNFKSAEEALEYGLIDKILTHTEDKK
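ClpP 10 microg/mL final, pH 8 Tris/KCl buffer with BSA, glycerol, Tween-20; compound pinned in; FRET-FV substrate; RT 20 min; Ex320/Em430; ΔFRET vs ADEP 5.8 microM, DMSO, no enzyme.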
DT40 TDP1 CPT – qHTS for Inhibitors of human tyrosyl-DNA phosphodiesterase 1 (TDP1): qHTS in cells in presence of CPT | chicken DT40 Tdp1-/-;hTDP1 cells + 20 nM CPT, ATP luminescence, 48 h | Potency, µM (series often up to 46.2 µM), most hits filed as inhibitors | 420,000 compounds, 12% hits | AID 686979, 2013; note: nearly all actives have a fitted effect of over 55% in size
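Chicken DT40 Tdp1-/- cells complemented with human TDP1, 400 cells/well, exposed to compounds plus 20 nM camptothecin for at least 48 h at 37 C; viability read as ATP content by CellTiter-Glo luminescence.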
TDP1 block – qHTS Assay for Inhibitors of Tyrosyl-DNA Phosphodiesterase (TDP1); Potency, µM (doses to about 130 µM), most hits filed as inhibitors; AID 485290, 2010; 350,000 compounds, 0.28% hits; recombinant TDP1, AlphaScreen DNA substrate cleavage; Tyrosyl-DNA phosphodiesterase 1 (Homo sapiens), Q9NUW8; note: nearly all actives have a fitted effect of over 40% in size
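Compounds were preincubated with Tdp1 (1 nM final) for 15 min at room temperature before substrate (15 nM final) started a 5 min reaction; beads (10 ug/ml final) were then added for 10 min before AlphaScreen detection.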
Of the large screens only hits and unclear results are named; the others gave an inactive call; ! = not active in a repeat. An excerpt weighted towards active compounds, which were near 17% of everything screened. Unless noted, calls come from the whole dose curve; as a rule, active = well fitted curve in the direction sought with a large enough effect; inconclusive = small, poorly fitted or top-dose-only effect, or another doubt; inactive = no such curve, though single readings can be large; an effect the other way counts as inactive or inconclusive.

COC(=O)c1ccc(=O)c2nc3/c(=C/O)c(O)cc(=O)c3[nH]c12	TDP1 cell noCPT inconclusive, DT40 TDP1 CPT 21µM, TDP1 block inconclusive
CC(NCCCOc1cccc2ccccc12)c1ccccc1 (centres undefined)	TDP1 cell noCPT 18µM, DT40 TDP1 CPT inconclusive (no result: TDP1 block)
CCCCN(Cc1ccco1)C(=O)C1CCCN(c2ncnc3c2nc2n3CCCCC2)C1 (centres undefined)	TDP1 cell noCPT 15µM, DT40 TDP1 CPT 16µM
COc1ccc(C(=O)NCCn2cc(SCC(=O)Nc3ccc(C)cc3)c3ccccc32)cc1	TDP1 cell noCPT inconclusive, DT40 TDP1 CPT inconclusive
O=C(c1ccc(OC2CCN(CCc3ccccc3)CC2)cc1)N1CCCCC1CCCO (centres undefined)	none
CCCCCCCCN1C(=O)[C@H](CC(=O)N2CCSCC2)C[C@@]2(C(=O)OC)CCCCC=C12	TDP1 cell noCPT inconclusive, DT40 TDP1 CPT inconclusive (no result: TDP1 block)
O=C(Nc1cccc(-c2nc3ncccc3o2)c1)c1ccccc1	TDP1 cell noCPT 12µM, DT40 TDP1 CPT inconclusive
COc1ccc(C(=O)Nc2ccc3c(c2)CCCN3S(=O)(=O)c2ccc(C)cc2)cc1	TDP1 cell noCPT 13µM, DT40 TDP1 CPT 21µM
CC(C)c1c(O)ccc2c1CCC1C(C)(C)CCC[C@@]21C (some centres undefined)	TDP1 cell noCPT inconclusive, DT40 TDP1 CPT inconclusive (no result: ClpP mod)
Cn1c(SCC(=O)NNC(=O)Cc2ccccc2)nnc1-c1ccc(Cl)cc1	none
COCCCNS(=O)(=O)c1ccc(N2CCCCS2(=O)=O)cc1	TDP1 cell noCPT inconclusive, DT40 TDP1 CPT inconclusive
CC(OC(=O)CNC(=O)c1ccc2ccccc2c1)C(=O)N(C)C1CCCCC1 (centres undefined)	none (no result: ClpP mod)
CCC1CN(C(=O)N2CCC(C(=O)NCc3cccs3)CC2)c2cc(C)ccc2O1 (centres undefined)	TDP1 cell noCPT 23µM, DT40 TDP1 CPT 18µM
CCn1ncc([N+](=O)[O-])c1C(=O)Nc1c(C)nn(Cc2ccc(F)cc2)c1C	none (no result: TDP1 block)
NC(=O)/C=C\C(=O)Nc1cccc(C(F)(F)F)c1	TDP1 cell noCPT 21µM, DT40 TDP1 CPT 5.2µM
Cc1ccc(C)c(N(CC(=O)NC(C)C)C(=O)CCC(=O)Nc2ccccn2)c1	none
COc1ccc(C(CNC(=O)c2cccc(S(=O)(=O)N3CCCCC3)c2)N2CCCC2)cc1 (centres undefined)	none
Cc1ccc(S(=O)(=O)N2CCCc3cc(NC(=O)c4ccc(C(C)(C)C)cc4)ccc32)cc1	TDP1 cell noCPT 3.7µM, DT40 TDP1 CPT 4.1µM
C[C@@H]1CN([C@@H](C)CO)S(=O)(=O)c2ccc(Br)cc2O[C@H]1CN(C)Cc1ccc(-c2ccccc2)cc1	TDP1 cell noCPT 5.8µM, DT40 TDP1 CPT 20.6µM (no result: TDP1 block)
CCOc1ccccc1NC(=O)c1nnn(CC(=O)Nc2ccccc2CC)c1N	none
COc1ccccc1NC(=O)C1=C(C)Nc2nc(SCc3ccccc3)nn2C1c1cccs1 (centres undefined)	TDP1 cell noCPT 14.6µM
O=C(CN1CCCc2ccccc21)N/N=C/c1ccccc1	TDP1 cell noCPT 16µM, DT40 TDP1 CPT inconclusive
COc1ccc(N2C(=O)C(Cl)=C(Nc3ccccc3O)C2=O)cc1	TDP1 cell noCPT inconclusive, ClpP mod 31.6µM, DT40 TDP1 CPT inconclusive
CCOC(=O)N1CCN(c2nc3ccccc3nc2C(C#N)S(=O)(=O)c2ccc(C)cc2)CC1 (centres undefined)	TDP1 cell noCPT inconclusive, ClpP mod 32µM, DT40 TDP1 CPT inconclusive
CN(C)CC(C)(C)CNS(=O)(=O)CC12CCC(CC1=O)C2(C)C (centres undefined)	none
O=C(Nc1ccc(N2CCOCC2)cc1)c1csc([C@@H]2O[C@H](CO)[C@H](O)[C@H](O)[C@H]2O)n1	none (no result: TDP1 block)
Fc1ccc(-n2cc(-c3ccccc3)c3c(NC4CCCCC4)ncnc32)cc1	TDP1 cell noCPT 23.1µM, DT40 TDP1 CPT 20.6µM
CCCCN(CCCC)c1nc(OC)nc(-n2nnc(C(C)=O)c2C)n1	TDP1 cell noCPT inconclusive, DT40 TDP1 CPT 23µM
Cc1cccc(NC(=O)CN2CCc3cc4c(cc3C2C)OCCCO4)c1 (centres undefined)	TDP1 cell noCPT inconclusive, DT40 TDP1 CPT inconclusive
CCOC(=O)CCN1C(=O)[C@H]2[C@H]3[C@H](O)[C@H](O)C/C(=N/NC(=O)OCC)[C@@H]3CC[C@@H]2C1=O	none (no result: TDP1 cell noCPT, ClpP mod, DT40 TDP1 CPT)
CCCCC[C@@H](C)N1C[C@H](COCc2ccccc2)Oc2cc(N3CC[C@@H](N(C)C)C3)ccc2S1(=O)=O	TDP1 cell noCPT 21µM, DT40 TDP1 CPT 23µM (no result: TDP1 block)
Cc1cc(C)c(C#N)c(Oc2ccccc2Br)n1	none
Cn1c(COc2ccccc2Br)nc2ccccc21	TDP1 cell noCPT inconclusive, DT40 TDP1 CPT inconclusive
CC1=C(C(=O)Nc2ccc(Cl)cc2)C(CC(C)C)n2nc(SCc3ccccc3C)nc2N1 (centres undefined)	TDP1 cell noCPT inconclusive, DT40 TDP1 CPT inconclusive
Cc1c(-c2nc(N)nc(Nc3ccccc3F)n2)oc2ccccc12	TDP1 cell noCPT 18.4µM, ClpP mod inconclusive, DT40 TDP1 CPT inconclusive
Cc1ccc(S(=O)(=O)N2CCN(c3nc(C)nc4sc(C)c(C)c34)CC2)cc1	none (no result: TDP1 cell noCPT, ClpP mod, DT40 TDP1 CPT)
CCc1nc2ccc(C(=O)NCCN3CCOCC3)cn2c1N(C)Cc1ccc(OC)cc1	TDP1 cell noCPT 23.1µM, DT40 TDP1 CPT inconclusive (no result: TDP1 block)
O=S1(=O)CCOC[C@H](c2ccccc2)N1Cc1cccc(F)c1	TDP1 cell noCPT 13µM!, DT40 TDP1 CPT inconclusive (no result: TDP1 block)
CCC1CN(CC(=O)NC(C)c2c(C)nn(C)c2C)Cc2cc(OC)ccc2O1 (centres undefined)	none (no result: ClpP mod, TDP1 block)
Cc1cccc2c1-c1sc(C(=O)NCCCN3CCN(c4cccc(Cl)c4)CC3)cc1CO2	TDP1 cell noCPT inconclusive, DT40 TDP1 CPT 23µM
CCc1cccc(CC)c1NC(=O)CN1C(=O)C(=O)c2ccccc21	TDP1 cell noCPT 3.26µM, DT40 TDP1 CPT 5.17µM
COc1ccc2nc(NC(=O)c3cccc(-c4cc5ccccc5oc4=O)c3)sc2c1	TDP1 cell noCPT 16µM, DT40 TDP1 CPT 16µM
CSc1ccc(C(=O)C2CCCN(C(=O)c3ccc4c(c3)OCO4)C2)cc1 (centres undefined)	TDP1 cell noCPT inconclusive, DT40 TDP1 CPT inconclusive
Cc1ccc(CNC(=O)CN(c2cccc(C)c2C)S(=O)(=O)c2ccccc2)cc1	TDP1 cell noCPT 16µM, DT40 TDP1 CPT 16µM (no result: TDP1 block)
CC(C)Nc1ncnc2c1ncn2[C@H]1CN(Cc2ccc(-c3ccccc3)cc2)C[C@@H](CO)O1	TDP1 cell noCPT 5.2µM, DT40 TDP1 CPT 4.6µM (no result: TDP1 block)
CCC(C)(C)C1CCC2(CC1)NC(=O)N(CC(=O)NCCOc1ccccc1)C2=O (centres undefined)	TDP1 cell noCPT inconclusive, DT40 TDP1 CPT inconclusive
C#C[C@]1(OC(C)=O)CCC2C3CCC4=CC(=O)CC[C@@H]4C3CC[C@@]21C (some centres undefined)	TDP1 cell noCPT 23µM, DT40 TDP1 CPT inconclusive (no result: TDP1 block)
COc1ccc(-n2cc(-c3ccccc3)c3c(N4CCOCC4)ncnc32)cc1	TDP1 cell noCPT 18.4µM, DT40 TDP1 CPT inconclusive (no result: ClpP mod)
Cn1c(=O)c2c(nc(NCCCO)n2CCc2ccccc2)n(C)c1=O	none
Cc1occc1C(=O)N=Nc1c(O)n(C)c2ccccc12	TDP1 cell noCPT inconclusive
O=C(COC(=O)c1ccc2c(c1)OCCO2)Nc1ccc(F)cc1	none
COc1ccccc1N1CCN(C(=O)c2cc3ccccc3[nH]2)CC1	TDP1 cell noCPT inconclusive, DT40 TDP1 CPT inconclusive
Cc1ccc(C2=N/C(=C/N3CCOCC3)C(=O)O2)cc1	none
Cc1ccc(/C=C/c2onc(C)c2S(=O)(=O)N2CCC(C(=O)NCC(C)c3ccccc3)CC2)cc1 (centres undefined)	DT40 TDP1 CPT inconclusive

Compound activity from PubChem BioAssay.
